Measurements from the supplement of paper PMC6522484.
± gives the standard deviation of the averaged measurements.

Columns and labels:
DLD1 [1] = assay: cell viability (CellTiter-Glo) relative to plate median (fraction of plate median); higher = more viable cells; conditions: 5 µM; treatment time 24 h; reporter: 7TFP
Outline: (§1)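 Each entry is a luminescence signal normalised to the plate median, averaged over independent replicates. The replicate count was two, and the cells were colorectal cancer lines with stable lentiviral TCF/Wnt firefly luciferase reporters exposed to library compounds at a final 5 µM for 24 h. Firefly luciferase and CellTiterGlo were measured on parallel plates.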

HCT116 = assay: as above; conditions: 5 µM; treatment time 24 h; reporter: TCF4/Wnt
Outline: as §1

SW480 [2] = assay: as above; conditions: 5 µM; treatment time 24 h; reporter: 7TFP
Outline: as §1

DLD1 [3] = assay: TCF/Wnt firefly luciferase reporter signal relative to plate median (fraction of plate median); higher = higher Wnt reporter signal; conditions: 5 µM; treatment time 24 h; reporter: 7TFP
Outline: as §1

SW480 [4] = assay: as above; conditions: 5 µM; treatment time 24 h; reporter: 7TFP
Outline: as §1

Compound	cell viability (DLD1 [1])	cell viability (HCT116)	cell viability (SW480 [2])	TCF/Wnt firefly luciferase reporter signal (DLD1 [3])	TCF/Wnt firefly luciferase reporter signal (SW480 [4])
Nc1ccc(S(=O)(=O)c2ccc(N)cc2)cc1	1.08 ± 0.057	0.956 ± 0.063	1.02	0.94 ± 0.054	0.922 ± 0.059
CC(C)=CCOc1cc2oc(=O)ccc2cc1O	1.08 ± 0.014	1.19 ± 0.11	1.04 ± 0.028	1.005 ± 0.0071	1.07 ± 0.064
COC(C)c1cccc2nc3c(C(=O)O)cccc3nc12 (stereo not given) [Saphenic acid methylether]	1.03 ± 0.052	1.13 ± 0.028	1.04 ± 0.028	0.907 ± 0.1	1.15 ± 0.14
O=c1cc(-c2ccc(O)c(O)c2)oc2cc(O[C@@H]3O[C@H](CO)[C@@H](O)[C@H](O)[C@H]3O)cc(O)c12 [Luteolin-7-O-glucoside (102)]	0.908 ± 0.058	0.957 ± 0.041	0.95 ± 0.0028	0.861 ± 0.052	1.03 ± 0.072
C[C@H]1C(=O)CC[C@@H]2[C@]1(C)CC[C@H]1[C@@]2(C)CC[C@@]2(C)[C@@H]3CC(C)(C)CC[C@]3(C)CC[C@]12C	1.04 ± 0.014	0.983 ± 0.052	0.9995 ± 0.00071	0.95 ± 0.042	0.88 ± 0.09
CCCCC(=O)N(Cc1ccc(-c2ccccc2-c2nnn[nH]2)cc1)[C@H](C(=O)O)C(C)C	0.908 ± 0.081	0.988 ± 0.17	1 ± 0.054	0.985 ± 0.078	0.919 ± 0.09
COc1ccc([C@@H]2Sc3ccccc3N(CCN(C)C)C(=O)[C@@H]2OC(C)=O)cc1	0.931 ± 0.17	0.975 ± 0.028	1.01 ± 0.033	0.883 ± 0.029	0.989 ± 0.059
O=c1cc(CO)occ1O	1.02 ± 0.057	1.13 ± 0.099	0.932 ± 0.011	0.952 ± 0.069	1.04 ± 0.083
COc1cc2c3cc1Oc1cc(ccc1O)C[C@@H]1c4c(cc(OC)c(O)c4Oc4ccc(cc4)C[C@@H]3N(C)CC2)CC[N+]1(C)C	0.992 ± 0.012	1.01 ± 0.1	1.01 ± 0.045	0.977 ± 0.089	1.07 ± 0.05
O=C(O)c1c2ccccc2cc2ccccc12	0.959 ± 0.043	1.02 ± 0.13	1.01 ± 0.052	0.934 ± 0.064	0.872 ± 0.073
C/C1=C\CCC(=O)C2CC(C)(C)C2CC1 (stereo not given)	0.9755 ± 0.00071	0.908 ± 0.14	0.939 ± 0.012	0.918 ± 0.098	1.004 ± 0.0078
Cn1cnc([N+](=O)[O-])c1Sc1ncnc2[nH]cnc12	0.95 ± 0.018	1.02 ± 0.054	1.13 ± 0.057	1.03 ± 0.078	0.965 ± 0.034
CC(=O)Nc1c(I)cc(I)c(C(=O)O)c1I	1 ± 0.16	0.987 ± 0.014	0.946 ± 0.055	0.995 ± 0.092	1.09 ± 0.099
CCOC(=O)c1ccc(O)cc1	0.925 ± 0.019	0.89 ± 0.056	1.004 ± 0.0078	1.01	0.998 ± 0.059
O=C(O[C@@H]1Cc2c(O)cc(O)cc2O[C@@H]1c1cc(O)c(=O)c2c(O)c(O)cc([C@H]3Oc4cc(O)cc(O)c4C[C@H]3OC(=O)c3cc(O)c(O)c(O)c3)c2c1)c1cc(O)c(O)c(O)c1	0.996 ± 0.035	0.9235 ± 0.0064	1.045 ± 0.0071	0.903 ± 0.041	1.04
O=C1NCCN(C(=O)[C@H](Cc2ccccc2)NC(=O)[C@@H]2CCCN2)C1=O [Prolyl-phenylalanyl-diketopiperazine]	1.04 ± 0.15	1.02 ± 0.035	1.02 ± 0.021	0.984 ± 0.02	0.918 ± 0.0014
Nc1ccc(S(=O)(=O)NC(=O)c2ccccc2)cc1	1.07 ± 0.12	0.954 ± 0.12	1.11 ± 0.064	0.875 ± 0.15	1.02 ± 0.014
CN(C)c1nc(N(C)C)nc(N(C)C)n1	0.976 ± 0.076	0.97 ± 0.057	1.05	1.03 ± 0.035	1.01 ± 0.09
C[C@@H]1C[C@H]2O[C@@H]2/C=C\C=C\C(=O)Cc2c(Cl)c(O)cc(O)c2C(=O)O1 [Radicicol]	1.07 ± 0.035	0.802 ± 0.086	1.07 ± 0.099	0.898 ± 0.16	0.785 ± 0.035
CC(=O)[C@H]1CC[C@H]2[C@@H]3CCC4=CC(=O)CC[C@]4(C)[C@H]3CC[C@]12C	1.01 ± 0.078	1.02 ± 0.12	0.992 ± 0.025	0.979 ± 0.03	1.04 ± 0.028
CCCCCCCCCCCCCCCCCCCCCCO	1.04 ± 0.076	0.941 ± 0.065	0.97 ± 0.036	0.869 ± 0.032	0.927 ± 0.066
CC(=O)O[C@H]1C[C@@H]2CC[C@@H]3[C@H](CC[C@@]4(C)[C@H]3C[C@H]([N+]3(C)CCCCC3)[C@@H]4OC(C)=O)[C@@]2(C)C[C@@H]1N1CCCCC1	0.976 ± 0.077	1.03	1.004 ± 0.0092	1.03 ± 0.1	1.1 ± 0.014
NCCC(=O)N[C@@H](Cc1c[nH]cn1)C(=O)O	1.08 ± 0.064	1.04 ± 0.021	1.01 ± 0.016	1.24 ± 0.092	1.17 ± 0.11
C[C@]1(O)CC(=O)c2c(ccc3c2C(=O)c2cccc(O)c2C3=O)C1 [Tetrangomycin; Benzanthramycin; LL-AE-705-Y]	0.822 ± 0.019	0.978 ± 0.14	1 ± 0.067	0.853 ± 0.065	1.01 ± 0.045
COc1cc(O)c(C(=O)/C=C/c2ccc(OC)c(O)c2)c(OC)c1	1.06 ± 0.098	0.975 ± 0.093	1.1 ± 0.042	0.975 ± 0.064	0.8395 ± 0.00071
CC1(C)CC2C1CC[C@]1(C)CCC3C(C(=O)O)CC(=O)O[C@@]32C1 (stereo not given in full) [3-HYDROXY-4-(SUCCIN-2-YL)-CARYOLANE delta-LACTONE]	1.01 ± 0.088	0.9705 ± 0.00071	0.962 ± 0.035	1.07 ± 0.085	0.986 ± 0.021
CC(=O)O[C@@H]1CC2C(C)(C)[C@H](O)C=C[C@]2(C)C2CC[C@@]3(C)[C@H](c4ccoc4)OC(=O)C4OC43[C@@]21C (stereo not given in full)	1.05 ± 0.064	1.08 ± 0.092	1.06 ± 0.028	0.97 ± 0.042	0.926 ± 0.1
Cc1ncc(CO)c(CO)c1O	1.02 ± 0.033	1.09 ± 0.17	1.02 ± 0.014	0.951 ± 0.11	0.9705 ± 0.0092
C1CCC(C(CC2CCCCN2)C2CCCCC2)CC1 (stereo not given)	1.05 ± 0.05	0.983 ± 0.052	1.12 ± 0.021	0.971 ± 0.013	1.03
